MCF10A rereplic: induces DNA re-replication in MCF 10a normal breast cells | MCF 10A DNA re-replication, Hoechst nuclear intensity, 48 h | Potency, µM (doses to about 46.1 µM), without a hit: at the highest dose activity, positive = re-replication, most hits filed as activators | 350,000 tested, 2.9% active | AID 624296; further: % of control where 0% means no effect; nearly all actives have a fitted effect of over 50% in size
KB-V1 MDR tox: KB-V1 MDR subline cytotoxicity | KB-V1 MDR cells viability, CellTiter-Glo, 72 h | Potency, µM (highest dose often 46.1 µM), usual class: cytotoxic | 400,000 tested, 3.4% active | AID 1347076; further: on the % scale 0 is the no-effect control and ±100 the full control effect; nearly all actives have a fitted effect of over 60% in size
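Cytotoxicity via CellTiter-Glo luminescence after 72 h compound exposure at 37 degrees C. Cells: drug-selected KB-V1 line, DMEM phenol-red free plus 10% FBS. Compounds tested at multiple concentrations; normalized data fitted to concentration-effect curves.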
KB-3-1 cytotox: kills parental KB-3-1 adenocarcinoma cells. KB-3-1 viability, CellTiter-Glo ATP luminescence, 72 h. Potency, µM (titrated, usually from 46.1 µM), hits mostly cytotoxic. AID 1347075. 400,000 tested, 1.4% active; further: on the % scale 0 is the no-effect control and ±100 the full control effect; nearly all actives have a fitted effect of over 60% in size
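KB-3-1 cells, DMEM (no phenol red) + 10% FBS; compound by pin transfer, 72 h, 37 °C. Readout: CellTiter-Glo luminescence after 10 min. Data normalized, curve-fitted.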
SW480 rereplic: induces DNA re-replication in SW480 colon adenocarcinoma cells | SW480 DNA re-replication, Hoechst DNA content imaging, 48 h | Potency, µM (highest dose often 46.1 µM), without a hit: at the highest dose re-replication activation, hits mostly activators | 340,000 tested, 1.8% active; further: % of control where 0% means no effect; nearly all actives have a fitted effect of over 55% in size
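250 cells/well; 23 nL cpd via pin tool; 48 hr, 37 C, 5% CO2; Hoechst 40 min; imager read of total nuclear intensity, ex 405/em 500-530 nm.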
ELG1 DNA repair: inhibitors of ELG1-dependent DNA repair in HEK293T cells; HEK293T ELG1-luciferase reporter, luminescence, 16 h; DNA damage induced by 5-fluorouridine; Potency, µM (doses to about 46.1 µM), without a hit: at the highest dose activity change, negative = inhibition, hits mostly inhibitors; 330,000 tested, 2.3% active; further: on the % scale 0 is the no-effect control and ±100 the full control effect; nearly all actives have a fitted effect of over 55% in size
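Cells (2,000 per well) received 5-fluorouridine plus test compound or DMSO and were incubated 16 hr at 37 °C, 5% CO2. Luciferase activity was read by luminescence 30 min after ONE-Glo addition; signal suppression marked inhibition of damage-induced ELG1 function.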
* = called active by the depositor; i = inactive; ? = inconclusive; / = not tested or not shown; [ ] = remark or other dose. Shown are actives, neighbours in structure and some others; about 8.1% of the full set was active somewhere. The call rests on the fitted dose curve; in most records, active means well fitted curve in the direction sought with a large enough effect; inconclusive means small, poorly fitted or top-dose-only effect, or another doubt; inactive means no such curve, though single readings can be large; an effect the other way counts as inactive or inconclusive. Potency means the concentration at half of the fitted maximal effect.

SMILES | MCF10A rereplic | KB-V1 MDR tox | KB-3-1 cytotox | SW480 rereplic | ELG1 DNA repair
COc1ccc(/C=C/C(=O)NC(=S)NNC(=O)c2cc(OC)c(OC)c(OC)c2)cc1 | 3% | ? | i | -3% | 7.3µM*
O=C(C#Cc1ccccc1)Nc1ccc(F)cc1 | 0% | i | ? | ? | ?
O=C1Nc2cc(C(=O)NCCN3CCCCCC3)ccc2S/C1=C/c1ccccc1F | / | ? | i | / | /
CCC(=O)NC(c1ccc(C)cc1)c1cc(Cl)c2cccnc2c1O (stereo unspecified) | -13% | ? | ? | ? | 3.7µM*
CCOC(=O)C(CC)n1cnc2sc3c(c2c1=O)CCC3 (stereo unspecified) | -5% | i | i | -1% | 4%
Cc1ccc(S(=O)(=O)NCc2ccc(C(=O)N3CCN(Cc4ccccc4)CC3)cc2)cc1 | 14% | ? | 23µM* | -3% | ?
CCOC(=O)C1=C(C)OC(N)=C(C#N)C1c1cccs1 (stereo unspecified) | 2% | i | i | -3% | 6%
COc1ccc(-c2cc(NC=O)c3ncc(-c4cccc(OC)c4)n3c2)cc1 | / | 7.3µM* | 6.5µM* | / | /
COc1ccc(C(CNC(=O)COc2ccc(F)cc2Cl)N2CCCCC2)cc1 (stereo unspecified) | -6% | i | i | -7% | -2%
CC(C)C(c1nnnn1C1CCCC1)N(C)C1CCCCC1 (stereo unspecified) | -6% | 18µM* | i | -8% | -1%
COc1ccccc1-c1sc2ccccc2c1C#Cc1ccc(N(C)C)cc1 | ? | i | i | 8.2µM* | ?
CCOc1ccccc1CN1CCN(Cc2ccon2)CC1CCO (stereo unspecified) | -10% | i | i | 22% | -4%
COc1cc(CC(=O)Nc2nc(C)cs2)cc(OC)c1OC | -6% | i | i | -4% | 15µM*
Cc1cc(C)cc(NC(=O)/C=C/c2ccc([N+](=O)[O-])s2)c1 | 4.1µM* | ? | 6.5µM* | ? | -1%
COc1ccc(S(=O)(=O)Nc2cccc3c2O[C@H](CN(C)S(=O)(=O)c2ccccc2)[C@@H](C)CN([C@H](C)CO)C3=O)cc1 | 0% | ? | i | 0.82µM* | 6%
COc1ccc(S(=O)(=O)N2CCOCC2)cc1NC(=O)C1CCN(S(=O)(=O)c2ccc(Cl)cc2)CC1 | 6% | i | i | 4% | /
O=C(c1ccco1)N1N=C(c2ccc(Cl)cc2)CC1c1ccco1 (stereo unspecified) | -15% | i | ? | -1% | -20%
O=C1OCCN1C(=O)[C@H]1[C@H](c2ccccc2)C(c2ccc(F)cc2)=NN1c1ccc(Br)cc1 | 9.2µM* | i | i | 23µM* | 9%
Cc1ccc(NC(=O)[C@@H]2CCCN2S(=O)(=O)c2ccccc2F)cc1S(=O)(=O)N1CCOCC1 | ? | i | i | 5% | -24%
O=C(Nc1ccccc1-c1ccccc1)c1ccc(Cl)c([N+](=O)[O-])c1 | 9.2µM* | i | 16µM* | -3% | -17%
Cc1ccccc1S(=O)(=O)N1[C@@H](c2ccc(Cl)cc2)C(C(=O)O)=CC[C@H]1c1ccc(Cl)cc1 | 16µM* | i | i | 2% | 0%
NC(=O)c1sc2nc3c(c(-c4ccco4)c2c1N)CCCC3 | 13% | ? | i | 29% | 9.2µM*
O=C(c1coc2ccc(O)c(CN3CCOCC3)c12)C1CC1 | 0% | i | i | -7% | -10%
COc1ccc(OC)c(C(C)NC(=O)c2ccc(Br)cc2)c1 (stereo unspecified) | -7% | 16µM* | i | -106% | -5%
O=C(CN1CCN(c2cccc(C(F)(F)F)c2)CC1)N(C1CCCC1)C1CCS(=O)(=O)C1 (stereo unspecified) | 6% | 21µM* | i | -4% | -4%
Cc1cc(S(=O)(=O)Nc2c(C)nn(C)c2C)c(Cl)cc1Cl | -11% | 18µM* | ? | ? | -6%
Cc1nn2c3ccccc3n(CCN3CCCCC3)c2nc1=O | -2% | i | i | 13% | 6%
CCCC1=C(C(=O)OCC)C(c2cccs2)C(C#N)=C(N)O1 (stereo unspecified) | 14% | i | i | -10% | 25%
Cn1nnnc1SCC1=C(C(=O)O)N2C(=O)C(NC(=O)Cn3nc(C(F)F)cc3C3CC3)C2SC1 (stereo unspecified) | 0.58µM* | ? | i | 2% | 0%
